# Laboratory results published in PubChem BioAssay (NCI).
# Compounds without any hit were thinned out: in the full panel of roughly 83,000, 20% have a hit.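 Plates (96-well) were seeded with cells, treated with compound at one concentration, and incubated for 48 hours before percent growth was determined.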 Unmarked numbers belong to inactive results. Activity calls are given as the source filed them. The calls were made as follows: active = growth percent below 10; inactive = the rest.
# Test system: MDA-MB-468 breast
# Experiment: NCI-60 one-dose screen, 48 h (100 = growth as untreated, 0 = no growth, -100 = all killed)
# Details: 10 µM unless noted
row,SMILES,growth
1,CCCCCCCCCCC/C=C\C[C@H](O)C/C=C1/C(=O)C=C[C@@H]1C/C=C\CCCC(=O)OC,-46.3% (active)
2,CCNCCNc1cc(-c2ccc(Cl)c(Cl)c2)c(C#N)c2nc3ccccc3n12,-80.9% (active)
3,N#CC1C(c2ccc(Cl)cc2)=Nc2c(c(-c3ccccc3)nn2-c2ccccc2)C12C(=O)Nc1ccc(Cl)cc12 (stereo not drawn),26.3%
4,Cc1c(Cc2ccccc2)c(=O)oc2c(C)c(OCC(=O)n3nc(C#N)cc3N)ccc12,114%
5,COCCN1CCN(Cc2ccc(-c3n[nH]c4c3C(=O)c3c(NC(=O)NN5CCOCC5)cccc3-4)cc2)CC1,-45.1% (active)
6,CC(=O)n1c2ccccc2c2ccccc21,105%
7,O=C1CCCc2nc(Nc3ccc(S(=O)(=O)Nc4ccc([N+](=O)[O-])cc4)cc3)ncc21,99.8%
8,COc1cc(Cl)cc(-c2nn(-c3cccc(NC(=O)Nc4ccc(Cl)c(Cl)c4)c3)cc2-c2ccncc2)c1,0.718% (active)
9,N#C/C(=C\c1ccc(-c2ccc(Cl)c(Cl)c2)o1)C(=O)Nc1ncc(Cc2ccc(Cl)cc2)s1,22.1%
10,CC(C)[C@H](CO)Nc1nc(Nc2ccc(C(=O)NCCNS(=O)(=O)c3cccc4c(N(C)C)cccc34)c(Cl)c2)c2ncn(C(C)C)c2n1,-14.1% (active)
11,CNC(=O)c1c(I)c(NC(C)=O)c(I)c(C(=O)O)c1I,102%
12,Cc1cc(-c2ccc(N=Nc3ccc4c(S(=O)(=O)O)cc(S(=O)(=O)O)c(N)c4c3O)c(C)c2)ccc1N=Nc1ccc2c(S(=O)(=O)O)cc(S(=O)(=O)O)c(N)c2c1O,98.2%
13,Cc1ccc(C(C)C)cc1NC(=O)Nc1ccc([N+](=O)[O-])cc1,4.03% (active)
14,O=C1NN(C(=O)c2ccc(Cl)cc2)C(c2ccccc2)=N/C1=C\c1ccc(F)cc1,67.9%
15,CCCCOc1ccc(/C(C)=N/Nc2cc(C)nc3ccc(Br)cc23)cc1,113%
16,O=C(O)c1ccc2c(c1)C(=O)c1ccccc1C2=O,-2.97% (active)
17,NC(=O)NN=C(C1CC1)C1CC1,119%
18,Nc1ccc(-c2csc(-n3[nH]c(=O)ccc3=O)n2)cc1,99.3%
19,O=C(N/N=C/c1cccc(O)c1)c1ccccc1Nc1cccc(C(F)(F)F)c1,27%

row,SMILES,growth
1,CN(C)c1ccc2[nH]c3c(C(N)=O)cc(=O)c(=O)c=3oc2c1,59.2%
2,COc1ccc(C(=O)C2C(c3ccc(OC)cc3)CN(C)C23C(=O)Nc2ccccc23)cc1 (stereo not drawn),95.4%
3,O=C1/C(=C/c2ccc(-c3ccc(Br)cc3)o2)SC(=S)N1CCc1ccc(O)cc1,90.2%
4,CC(N)C(=O)NNc1n[nH]c(=S)n1N (stereo not drawn),82%
5,C=C1C[C@H](O)[C@H](Br)C(C)(C)[C@@]12CCC(C)=C(Cl)C2,-28.3% (active)
6,CC(=O)Nc1nc(C)c(C(=O)N/N=C/c2cccn2C)s1,111%
7,CCN(CC)CCCC(C)N/C(=C1\C(=O)NC(=O)\C1=C(/NC(C)CCCN(CC)CC)c1cccc(OC)c1)c1cccc(OC)c1 (stereo not drawn),-42.6% (active)
8,O=[N+]([O-])c1ccc(NC(c2ccccc2)c2ccc3cccnc3c2O)cc1 (stereo not drawn),-28.9% (active)
9,Cc1ccc(C(SCC(N)C(=O)O)(c2ccccc2)c2ccc(C)cc2)cc1 (stereo not drawn),-1.71% (active)
10,NC(=O)c1c(NC(=O)c2ccc(C3CCCCC3)cc2)sc2c1CCC(=O)C2,-10.3% (active)
11,CC1(O)CCC(Nc2cc(-c3ccc(C(F)(F)F)cc3)c(C#N)c3nc4ccccc4n23)CC1 (stereo not drawn),86.8%
12,O=C1OC(N(Cc2ccc(Cl)cc2)c2ccccc2)c2ccccc21 (stereo not drawn),104%
13,C#CCOc1cccc(Nc2ncnc3c(NC(=O)CCl)cccc23)c1,-66.7% (active)
14,CC(=O)OC/C(C)=C\CC(C)COC(C)=O (stereo not drawn),98.5%
15,COCCOC1=C(Cl)C(=O)c2ccccc2C1=O,-5.01% (active)
16,FC(F)(F)c1ccc(/C=N/Nc2nnc3n2N=C(c2ccc(Cl)cc2)CS3)cc1,74.3%
17,O=c1oc2ccccc2cc1-c1nn(-c2ccccc2)cc1-c1nn[nH]n1,104%
18,O=C(NCCCCO)c1cncnc1Nc1ccc2c(ccn2Cc2cccc(F)c2)c1,67%
19,C#CCN(C)CCCOc1ccc(NC(=O)CCCCCCC(=O)NO)cc1Cl,-0.749% (active)
